This is part of a sample that, as a whole, favours compounds with a hit. Of some 83,000 tested, about 20% had one in any assay.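 The endpoint reported here, percent growth, reads 100 for growth as untreated, 0 for no net growth and -100 for all cells dead.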 A number with no mark means an inactive call. Active and inactive are the calls of the source. How the source made its calls: active means growth percent below 10; inactive means the rest.

Some test systems named below: DU-145 prostate; K-562 leukemia; MALME-3M melanoma; MDA-MB-231 breast; RXF 393 renal; SF-268 CNS; SF-295 CNS; SF-539 CNS; UACC-257 melanoma; M14 melanoma; HCT-15 colon; HT29 colon; SNB-75 CNS; SNB-19 CNS; U251 CNS; PC-3 prostate; SK-MEL-5 melanoma; UACC-62 melanoma; LOX IMVI melanoma; SK-MEL-28 melanoma.
Holding throughout (experiment): NCI-60 one-dose screen, 48 h (100 = growth as untreated, 0 = no growth, -100 = all killed)
Common to all, as to details: 10 µM unless noted

For `CN(C)CCOC(=O)Nc1ccc(Cl)cc1`, the growth with DU-145 prostate was 110%; in the test on K-562 leukemia it was 90.5%; in the test on MALME-3M melanoma, 114%; in the test on MDA-MB-231 breast, 93.8%; in the test on RXF 393 renal, 118%; in the test on SF-268 CNS it was 105%. Further, the growth is 103% in the test on SF-295 CNS; 102% with SF-539 CNS; 101% with UACC-257 melanoma; 90.5% in the test with M14 melanoma; 108% in the test with HCT-15 colon; 82.7% in the test on HT29 colon. In addition, the growth in the test on SNB-75 CNS is 96.3%; in the test with SNB-19 CNS, 106%; with U251 CNS, 101%; in the test with PC-3 prostate, 65.4%; with SK-MEL-5 melanoma, 99%; with UACC-62 melanoma, 97.2%. Moreover, the growth is 101% in the test on LOX IMVI melanoma and 115% with SK-MEL-28 melanoma.

Regarding `CCn1c(Sc2nnc(NC(=O)CSC(=S)N3CCCCC3)s2)nc2c1c(=O)n(C)c(=O)n2C`, the growth in the test with DU-145 prostate was 98%; in the test with K-562 leukemia, 43.6%; in the test on MALME-3M melanoma it was 71.5%; with MDA-MB-231 breast, 103%; in the test with RXF 393 renal it was 86.2%; in the test on SF-268 CNS, 96%. Besides, the growth is 83.9% in the test with SF-295 CNS; 97.7% in the test on SF-539 CNS; 94.4% in the test with UACC-257 melanoma; 67.9% in the test on M14 melanoma; 49% with HCT-15 colon; 41.3% in the test with HT29 colon. Moreover, the growth was 88.7% in the test on SNB-75 CNS; 87.5% in the test on SNB-19 CNS; 96.2% with U251 CNS; 79.2% in the test with PC-3 prostate; 85.4% in the test on SK-MEL-5 melanoma; 60.8% in the test on UACC-62 melanoma. Moreover, the growth is 81.5% in the test with LOX IMVI melanoma and 78.1% with SK-MEL-28 melanoma.

Regarding `N#Cc1c(-c2ccc(C(F)(F)F)cc2)cc(N2CC(O)C2)n2c1nc1ccccc12`, the growth with DU-145 prostate was 71.4%; with K-562 leukemia it was 110%; in the test on MALME-3M melanoma, -3.85% (active); in the test with MDA-MB-231 breast it was 39.2%; in the test on RXF 393 renal it was 21.5%; in the test on SF-268 CNS, 32.7%. Further, the growth in the test on SF-295 CNS is 28.1%; with SF-539 CNS, 36.2%; with UACC-257 melanoma, 51.9%; with M14 melanoma, 80.6%; with HCT-15 colon it was 85.7%; in the test on HT29 colon it was 74%. The growth with SNB-75 CNS was -18.5% (active); in the test on SNB-19 CNS, 24.8%; in the test with U251 CNS, 40.2%; with PC-3 prostate, 39.6%; in the test on SK-MEL-5 melanoma, 67.5%; in the test with UACC-62 melanoma, 33.9%. The growth is 53.2% with LOX IMVI melanoma and 59.7% in the test with SK-MEL-28 melanoma.

Consider `CC(C)n1nc(C#Cc2cccc(NC(=O)c3cccc(C(F)(F)F)c3)c2)c2c(N)ncnc21`, for which the growth was -22.9% (active) in the test on DU-145 prostate; -22.6% (active) in the test with K-562 leukemia; -39% (active) in the test on MALME-3M melanoma; -81.9% (active) in the test on MDA-MB-231 breast; -76.8% (active) in the test with RXF 393 renal; 3.1% (active) with SF-268 CNS. Moreover, the growth was -14.9% (active) in the test on SF-295 CNS; -73.9% (active) with SF-539 CNS; -18.2% (active) in the test on UACC-257 melanoma; -44% (active) in the test on M14 melanoma; -3.07% (active) in the test on HCT-15 colon; -11.7% (active) in the test with HT29 colon. Also, the growth was -66.2% (active) in the test with SNB-75 CNS; 5.79% (active) in the test with SNB-19 CNS; 2.84% (active) in the test on U251 CNS; 16.4% in the test with PC-3 prostate; -61.4% (active) in the test with SK-MEL-5 melanoma; -56.1% (active) in the test on UACC-62 melanoma. In addition, the growth in the test with LOX IMVI melanoma is -91.8% (active); in the test on SK-MEL-28 melanoma, -27.9% (active).

Turning to `C=C1C(=O)O[C@H]2[C@H]1CC/C(Cn1cc(CNCCc3c[nH]c4ccc(Cl)cc34)nn1)=C\CC[C@@]1(C)O[C@@H]21`, the growth is 83.6% with DU-145 prostate; 2.7% (active) in the test with K-562 leukemia; 53.9% in the test with MALME-3M melanoma; 59.7% with MDA-MB-231 breast; 16% in the test with RXF 393 renal; 77.9% with SF-268 CNS. The growth is 95.4% in the test on SF-295 CNS; 53.6% in the test with SF-539 CNS; 53.4% with UACC-257 melanoma; 66.1% in the test on M14 melanoma; 88.6% in the test with HCT-15 colon; 21.2% in the test on HT29 colon. The growth was 69.6% in the test on SNB-75 CNS; 83.7% in the test on SNB-19 CNS; 60.2% with U251 CNS; 75% in the test with PC-3 prostate; 86.6% in the test on SK-MEL-5 melanoma; 63% with UACC-62 melanoma. The growth in the test on LOX IMVI melanoma is 62%; in the test with SK-MEL-28 melanoma, 81.5%.

Take `CN(C)c1ccc(/C=N/NC(=O)COc2cc(=O)n(C)c3ccccc23)cc1`: the growth is 110% with DU-145 prostate; 103% in the test on K-562 leukemia; 98.4% with MALME-3M melanoma; 97.1% in the test on MDA-MB-231 breast; 93.4% with RXF 393 renal; 105% with SF-268 CNS. For the same compound, the growth in the test on SF-295 CNS is 102%; in the test on SF-539 CNS, 100%; in the test on UACC-257 melanoma, 112%; with M14 melanoma, 101%; in the test with HCT-15 colon, 104%; with HT29 colon, 108%. Further, the growth is 76.8% in the test on SNB-75 CNS; 88.4% with SNB-19 CNS; 104% with U251 CNS; 101% with PC-3 prostate; 101% with SK-MEL-5 melanoma; 88.5% in the test with UACC-62 melanoma. Moreover, the growth in the test with LOX IMVI melanoma was 99.8%; in the test with SK-MEL-28 melanoma it was 109%.

With `Oc1[nH]c2ccccc2c1/C=c1/cc2c(c(-c3ccc(F)cc3)n1)=Nc1ccccc1-2`, the growth with DU-145 prostate is 9.34% (active); in the test on K-562 leukemia it was 2.88% (active); in the test on MALME-3M melanoma, -54.5% (active); in the test with MDA-MB-231 breast, -4.54% (active); with RXF 393 renal, -57.1% (active); in the test on SF-268 CNS, 15.4%. The growth was -19.1% (active) in the test on SF-295 CNS; -65.6% (active) in the test with SF-539 CNS; 20.9% in the test on UACC-257 melanoma; -36.8% (active) with M14 melanoma; -18.1% (active) in the test on HCT-15 colon; -41.7% (active) in the test on HT29 colon. In addition, the growth in the test with SNB-75 CNS was -2.31% (active); in the test with SNB-19 CNS, 25.2%; with U251 CNS, -57.8% (active); in the test on PC-3 prostate, -14.8% (active); in the test with SK-MEL-5 melanoma it was -38.9% (active); with UACC-62 melanoma, -56% (active). The growth is -58.1% (active) in the test on LOX IMVI melanoma and -47.3% (active) with SK-MEL-28 melanoma.

As to `O=C1CCC(N2C(=O)c3cccc(NCCCC4CCN(CCNC(=O)c5cc6c(o5)C(=O)c5ccccc5C6=O)CC4)c3C2=O)C(=O)N1` (stereo not given), the growth is -94.9% (active) with DU-145 prostate; 2.99% (active) in the test with K-562 leukemia; -99.2% (active) with MALME-3M melanoma; -25.2% (active) in the test on MDA-MB-231 breast; -52.9% (active) in the test on RXF 393 renal; -32.7% (active) in the test on SF-268 CNS. In addition, the growth was -95.2% (active) with SF-295 CNS; -99.1% (active) with SF-539 CNS; -85.5% (active) with UACC-257 melanoma; -83.2% (active) with M14 melanoma; -80.8% (active) with HCT-15 colon; 1.94% (active) in the test with HT29 colon. Also, the growth is -99.2% (active) in the test with SNB-75 CNS; -96% (active) in the test with SNB-19 CNS; -83.6% (active) in the test on U251 CNS; 2.13% (active) with PC-3 prostate; -99.4% (active) with SK-MEL-5 melanoma; -96.2% (active) with UACC-62 melanoma. For the same compound, the values for the growth with LOX IMVI melanoma and with SK-MEL-28 melanoma were -90.1% (active) and -6.88% (active), respectively.

The record behind these values is PubChem BioAssay (NCI).
